NCOA1 inh – inhibits human SRC1 coactivator; Q15788; AID 588354; actives 0.12% (n = 360,000); HEK293 GAL4-SRC1 luciferase reporter, luminescence; inhibition, % at 3.6 µM;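 active = inhibition above the campaign mean plus 3 SD, with each screening campaign given its own cutoff, cut at about 60% in these data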;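 note: 0% = DMSO treated cells and 100% = gossypol at 36 µM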
Target sequence (Q15788 whole entry, looked up, the tested form may be a part): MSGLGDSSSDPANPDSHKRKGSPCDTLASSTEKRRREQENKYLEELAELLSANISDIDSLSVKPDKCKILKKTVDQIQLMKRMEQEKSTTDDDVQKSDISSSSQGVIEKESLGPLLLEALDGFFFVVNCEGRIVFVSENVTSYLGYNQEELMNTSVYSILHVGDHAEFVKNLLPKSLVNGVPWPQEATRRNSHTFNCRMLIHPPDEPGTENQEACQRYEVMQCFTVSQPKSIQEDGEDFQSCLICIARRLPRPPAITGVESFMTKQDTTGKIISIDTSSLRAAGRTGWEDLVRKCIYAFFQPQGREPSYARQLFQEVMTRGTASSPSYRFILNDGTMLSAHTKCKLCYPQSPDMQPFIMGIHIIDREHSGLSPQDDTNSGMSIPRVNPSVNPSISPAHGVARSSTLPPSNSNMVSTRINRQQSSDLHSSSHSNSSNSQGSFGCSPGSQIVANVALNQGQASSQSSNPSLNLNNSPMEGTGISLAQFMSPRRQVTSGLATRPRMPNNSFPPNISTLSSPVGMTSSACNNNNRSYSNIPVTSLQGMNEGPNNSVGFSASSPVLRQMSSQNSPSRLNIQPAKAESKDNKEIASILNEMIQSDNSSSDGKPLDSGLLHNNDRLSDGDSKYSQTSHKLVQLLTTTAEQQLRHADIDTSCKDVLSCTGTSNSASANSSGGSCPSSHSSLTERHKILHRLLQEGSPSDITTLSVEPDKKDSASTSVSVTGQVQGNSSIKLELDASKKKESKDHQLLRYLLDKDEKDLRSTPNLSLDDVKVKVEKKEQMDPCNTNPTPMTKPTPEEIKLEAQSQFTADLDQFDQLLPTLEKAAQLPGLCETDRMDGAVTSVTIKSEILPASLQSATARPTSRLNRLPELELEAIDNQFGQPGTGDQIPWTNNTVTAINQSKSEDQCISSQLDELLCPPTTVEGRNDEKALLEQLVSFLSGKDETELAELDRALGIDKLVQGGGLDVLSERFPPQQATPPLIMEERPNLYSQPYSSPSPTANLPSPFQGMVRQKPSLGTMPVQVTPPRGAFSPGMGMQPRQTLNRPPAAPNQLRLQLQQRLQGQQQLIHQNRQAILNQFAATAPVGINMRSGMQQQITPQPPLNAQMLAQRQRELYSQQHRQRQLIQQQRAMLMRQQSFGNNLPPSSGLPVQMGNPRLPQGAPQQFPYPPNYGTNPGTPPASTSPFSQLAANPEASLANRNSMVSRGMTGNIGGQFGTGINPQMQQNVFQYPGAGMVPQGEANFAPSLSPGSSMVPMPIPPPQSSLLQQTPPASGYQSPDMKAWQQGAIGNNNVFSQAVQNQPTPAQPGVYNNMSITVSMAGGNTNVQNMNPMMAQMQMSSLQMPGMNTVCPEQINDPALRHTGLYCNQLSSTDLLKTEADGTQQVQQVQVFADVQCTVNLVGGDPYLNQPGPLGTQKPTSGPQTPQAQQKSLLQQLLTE
LRH-1 inv ag – suppresses constitutive activity of human LRH-1; O00482; HEK293T StAR-luciferase reporter, LRH-1 transfected, 24 h; inhibition, % at 3.6 µM; actives 0.13% (n = 360,000); AID 602396;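 active = inhibition above the mean inhibition of all tested compounds plus 3 SD, cut at about 73% in these data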;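 note: 0% = DMSO wells and 100% = reporter-only cells lacking LRH-1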
SRC2 inh – human SRC2 (NCOA2) inhibition; Q15596; HEK293 GAL4-SRC2 luciferase reporter, luminescence; inhibition, % at 9 µM; actives 0.17% (n = 370,000);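 active = inhibition above the mean inhibition of all tested compounds plus 3 SD, set per campaign, cut at about 52% in these data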;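 note: 0% = DMSO treated cells and 100% = cells given Gossypol at 36 µM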
NCOA3 inh – inhibitors of human steroid receptor coactivator 3 (SRC3). HEK293 GAL4-SRC3 luciferase reporter, luminescence. actives 0.17% (n = 360,000). AID 588352. inhibition, % at 3.6 µM. Q9Y6Q9;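 active = inhibition above a per-campaign cutoff, the mean of all compounds plus 3 SD, cut at about 60% in these data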;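 note: 0% = DMSO-treated cells and 100% = gossypol-treated cells at 36 µM; higher means less SRC3-driven luciferase light from the GAL4 reporter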
NR2F2 inh – blocks human COUP-TFII nuclear receptor; inhibition, % at 8.6 µM; P24468; actives 0.7% (n = 370,000); HEK293T NGFI-A luciferase reporter, luminescence;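 active = inhibition above a per-plate cutoff, mean inhibition of test wells between control levels plus 3 SD, cut at about 38% in these data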;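 note: cells cotransfected with COUP-TFII expression vector driving the NGFI-A reporter; 0% = median of COUP-TF2 test wells and 100% = reporter-only cells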
Gli-Sufu antag – antagonists of Gli-Sufu signaling | Sufu-KO-LIGHT fibroblasts, Gli luciferase reporter luminescence | inhibition, % at 5 µM | actives 0.74% (n = 340,000);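 active = inhibition above about 55%, limit read from the data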;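 note: 0% = DMSO-treated cells and 100% = wells with medium but no cells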
Gli antag conf – Gli-SUFU antagonism confirmation, single concentration; shares compounds with Gli-Sufu antag; Sufu-KO-LIGHT cells, Gli luciferase reporter, luminescence; inhibition, % at 5 µM; actives 40% (n = 2,500);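 active = mean inhibition at 5 µM reaching about 45%, limit read from the data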;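 note: plate controls were DMSO-treated cells for no effect and wells lacking cells for full effect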
Gli cytotox – cytotoxic in Gli-SUFU antagonist counter-screen | AID 651994 | shares compounds with Gli-Sufu antag | cytotoxicity, % at 5 µM | Sufu-KO-LIGHT cells cytotoxicity, ATP luminescence | actives 32% (n = 2,500);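 active = mean cytotoxicity at 5 µM above about 25%, limit read from the data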;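 note: cells exposed to compound overnight for roughly 16 to 18 hours; plate controls were DMSO wells with cells for no effect and medium without cells for full effect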
Wnt3a cs – Wnt3a reporter inhibition counter-screen. Wnt-LIGHT cells, Wnt3a-driven luciferase reporter, luminescence. actives 20% (n = 2,500). shares compounds with Gli-Sufu antag. inhibition, % at 6.25 µM. AID 651995;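 active = mean inhibition above about 25%, limit read from the data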
Active calls of the source: *; x = not tested or not shown. Shown are actives, neighbours in structure and some others; about 1.3% of the full set was active somewhere.

SMILES | NCOA1 inh | LRH-1 inv ag | SRC2 inh | NCOA3 inh | NR2F2 inh | Gli-Sufu antag | Gli antag conf | Gli cytotox | Wnt3a cs
NS(=O)(=O)c1ccc(NC(=O)CSc2ccccc2)cc1 | -13 | 17 | -24 | -9 | 2 | -6 | x | x | x
CCC(=O)N1CCC(C(=O)NC2CCCc3ccccc32)CC1 (stereo not drawn) | x | x | 4 | x | 1 | x | x | x | x
Nc1ccc(C(=O)C(=O)c2ccc(N)cc2)cc1 | 18 | 0 | 3 | -8 | 2 | -1 | x | x | x
Cc1cccc2nc(-c3ccccc3)c(-c3ccc(CN4CCC(n5cc(-c6ccccc6)[nH]c5=O)CC4)cc3)nc12 | x | x | 14 | x | -26 | x | x | x | x
CN1CCN(c2ccc(-c3csc(N4CCC(C(N)=O)CC4)n3)cc2)CC1 | x | x | x | x | 27 | x | x | x | x
O=C(NC1CCN(Cc2ccccc2)CC1)c1cccc(S(=O)(=O)Nc2cc(C(F)(F)F)ccc2Cl)c1 | 1 | 0 | 22 | 17 | 21 | 23 | x | x | x
COc1ccc(CCNc2ccc(S(N)(=O)=O)cn2)cc1 | -8 | -15 | 4 | 7 | 3 | 51 | 9 | 7 | 3
CCc1ccc(CNC(=O)C2CCC(=O)N(CCc3ccc(Cl)cc3)C2)nc1 (stereo not drawn) | -22 | 16 | -22 | 5 | 23 | 14 | x | x | x
C[C@H]1[C@@H](OC(=O)NCc2cccs2)CC[C@@]23CCCN2C(=O)CCC[C@@H]13 | x | x | x | x | 7 | x | x | x | x
COC(=O)c1ccc(NC(=O)CNC(=O)C2CCCCC2)cc1 | 0 | -13 | -19 | -18 | 5 | 94* | 5 | -4 | -11
Cc1c(NS(=O)(=O)c2ccc(NC(=O)CCC(=O)O)cc2)c(=O)n(-c2ccccc2)n1C | -17 | 10 | 12 | 17 | 1 | 63* | 5 | 14 | -33
N=c1nc2n(cc1F)C1OC(CO)C(O)C1O2 (stereo not drawn) | 13 | 13 | -4 | 17 | -20 | 56* | 47* | 26* | 36*
Oc1ccccc1N=N/C(=N/Nc1ccccc1O)c1ccccc1 | -5 | 7 | -38 | -18 | 16 | 1 | x | x | x
FC(F)Sc1ccc(-n2cc(-c3ccccc3)[n+]3c2CCC3)cc1 | 9 | 13 | 16 | 16 | 5 | 60* | 59* | 36* | -24
CC(C)Cn1c(N)c(C(=O)COC(=O)C2Cc3ccccc3CN2S(C)(=O)=O)c(=O)n(C)c1=O (stereo not drawn) | -2 | 19 | 21 | 0 | 26 | 56* | 61* | 31* | 8
S=C(Nc1ccc(Cl)cc1)NC1CC2CCCC(C1)N2C1CCCC1 (stereo not drawn) | 3 | -32 | -1 | 23 | 5 | 60* | 15 | 31* | -34
CC(C)CNC(=O)C1(C)CCCN1Cc1ccc(S(C)(=O)=O)cc1 (stereo not drawn) | -5 | 1 | 1 | -2 | -16 | x | x | x | x
COc1ccc(N(CC(=O)NCCC2=CCCCC2)S(=O)(=O)c2ccccc2)cc1 | 1 | 12 | -21 | 1 | 6 | 57* | 22 | 21 | -23
CCOC(=O)C(CNc1ccc(O)cc1)NC(=O)c1ccccc1 (stereo not drawn) | x | x | -34 | x | 13 | x | x | x | x
CCN1C/C(=C\c2cc(OC)c(OC)c(OC)c2)C2=NN(c3ccccc3)C(c3cc(OC)c(OC)c(OC)c3)C2C1 (stereo not drawn) | -9 | 3 | -1 | 3 | -37 | 53 | 30 | 17 | -9
CCCCn1c(=O)[nH]c(=O)c2c1nc(-c1ccc(-c3ccccc3)cc1)n2C | -14 | 0 | -8 | 0 | -20 | 53 | 33 | 12 | -11
Cc1nn(Cc2noc(C(=O)NC3CCC(C)CC3)n2)c(C)c1Br (stereo not drawn) | -10 | 2 | 6 | 9 | -2 | 51 | 80* | 29* | 1
CCOC(=O)c1ccc(NC(=S)N(CCCN2CCN(C)CC2)Cc2cccs2)cc1 | -2 | -9 | -6 | 11 | -3 | 60* | 10 | 27* | -19
CC(C)Cn1c(N)c(C(=O)COC(=O)C2CCCCC2)c(=O)n(C)c1=O | 0 | -12 | 9 | 2 | 20 | 7 | x | x | x
C=CCN=C(NC#N)SCC(=O)NC(C)(C)C | -4 | -9 | -12 | 7 | 0 | 4 | x | x | x
SMILES | NCOA1 inh | LRH-1 inv ag | SRC2 inh | NCOA3 inh | NR2F2 inh | Gli-Sufu antag | Gli antag conf | Gli cytotox | Wnt3a cs
Cc1ccc(/C=N/NC(=O)Cn2nccc2C)o1 | -5 | 1 | -1 | 0 | -6 | 60* | 7 | -4 | -4
Nn1c(SCc2cccc3ccccc23)nnc1-c1cc(-c2ccc(F)cc2)n[nH]1 | x | x | 3 | x | -2 | x | x | x | x
CCn1c(=NC(=O)CCS(=O)(=O)c2ccccc2)sc2cccc(OC)c21 | 11 | 45 | 9 | 16 | 14 | 70* | 71* | 28* | 17
c1cncc(C(c2nnnn2C2CCCCC2)N2CCN3CCCC3C2)c1 (stereo not drawn) | 7 | 14 | 0 | 7 | 3 | 52 | 22 | 7 | 9
Cc1cc(N2CCN(C(=O)OC(C)(C)C)C[C@H]2C)ccc1N1CC[C@@H](O)C1 | x | x | -5 | x | 19 | x | x | x | x
Cc1noc(C)c1NC(=O)N(C)C[C@@H]1OCc2cn(nn2)CCCC(=O)N([C@@H](C)CO)C[C@H]1C | x | x | -7 | x | 4 | x | x | x | x
CCC(CC)CN1CCC(CN2C(=S)NC[C@@H]2Cc2ccccc2)CC1 | x | x | -6 | x | 7 | x | x | x | x
O=C(N/N=C/c1ccccn1)c1[nH]c2ccc([N+](=O)[O-])cc2c1-c1ccccc1 | -35 | 40 | 15 | 15 | -11 | 56* | 22 | 17 | -69
FC(F)(F)Oc1ccc(Cn2ccc3ccc(-c4ccc5ccn(Cc6ccc(OC(F)(F)F)cc6)c5c4)cc32)cc1 | x | x | -14 | x | 7 | x | x | x | x
O=C(Nc1ccc2c(c1)OCCO2)C(c1ccccc1)n1c(=O)c(-c2cc3ccccc3[nH]2)nc2ccccc21 (stereo not drawn) | x | 3 | -26 | x | 8 | x | x | x | x
FC(F)(F)c1cnc(N2CCN(C(=S)NCc3ccccc3)CC2)c(Cl)c1 | 9 | 4 | 1 | 10 | 2 | 34 | x | x | x
O=C1CCCC(O)=C1C=NCc1ccccc1 | -14 | -13 | -11 | -9 | -5 | 58* | 32 | 4 | -4
Cc1[nH]n(-c2ccccc2)c(=O)c1N=Nc1ccccc1O | -4 | 19 | 10 | 25 | 25 | 55 | 55* | 34* | 74*
CCCCOCC1CN(CCCC)S(=O)(=O)c2c(cccc2N2CCCC2)O1 (stereo not drawn) | x | x | 10 | x | 3 | x | x | x | x

Source: PubChem BioAssay (several laboratories)
